Data on 43 molecules can be found in PubChem BioAssay (EPA / NIEHS).

Assay [1] has as its target Cellular tumor antigen p53 (Homo sapiens) (UniProt P04637). The assay is described as follows: TOX21_p53_BLA_p2_ratio: Tox21 HCT-116 p53 Agonism Beta-lactamase Assay, Ratio, Phase 2 (AID 2283592). Put shortly:
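Gain-of-signal p53 agonism was scored from the beta-lactamase FRET ratio (460/530 nm, 405 nm excitation) in HCT116 cells treated 16 h at 37C, 5% CO2, with DMSO serving as negative control and baseline.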

Assay [2] shares this target. The assay is described as follows: TOX21_p53_BLA_p3_ratio: Tox21 HCT-116 p53 Agonism Beta-lactamase Assay, Ratio, Phase 3 (AID 2283596). Put shortly: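 HCT116 p53-bla cells (4000/well) given compound in DMSO (217-fold dilution) after 5 h, incubated 16 h at 37C. CCF4-AM substrate 2 h at room temperature; 460/530 nm emission ratio, gain fitted against DMSO.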
Assay [3] has the same target. Put plainly: TOX21_p53_BLA_p4_ratio: Tox21 HCT-116 p53 Agonism Beta-lactamase Assay, Ratio, Phase 4 (AID 2283601). Put shortly: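 HCT-116 p53 beta-lactamase reporter cells (4000/well) preincubated 5 h, then compound (217-fold dilution of DMSO stock) for 16 h at 37C. CCF4-AM substrate added 2 h at room temperature; 460/530 nm emission ratio fitted upward versus DMSO.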

A short description of assay [4]: TOX21_p53_BLA_p4_viability: Viability Assessment in the Tox21 HCT-116 p53 Agonism Beta-lactamase Assay, Phase 4 (AID 2283597).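 Also: hits lower the luminescence signal meaning cytotoxicity.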 Put shortly: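 Following a 16 h exposure at 37C, the treated HCT116 wells were first read for the FRET ratio. They were then lysed with CellTiter-Glo, and ATP luminescence was recorded after 30 min at room temperature.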
Assay [5] concerns the target Cellular tumor antigen p53 (Homo sapiens) (UniProt P04637). The assay is described as follows: TOX21_p53_BLA_p5_ratio: Tox21 HCT-116 p53 Agonism Beta-lactamase Assay, Ratio, Phase 5 (AID 2283599). Put shortly: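 HCT-116 p53-bla cells (4000/well) plated 5 h, dosed with compound (217-fold DMSO dilution) for 16 h at 37 C; CCF4-AM substrate 2 h at room temperature. Activity is the 460/530 nm emission ratio (405 nm excitation), fitted in gain-of-signal direction versus DMSO.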

Assay [6] is described as follows: TOX21_p53_BLA_p5_viability: Viability Assessment in the Tox21 HCT-116 p53 Agonism Beta-lactamase Assay, Phase 5 (AID 2283600). Put shortly: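 After the 460/530 nm beta-lactamase measurement, the wells received an ATP-detection luciferase reagent; signal was read 30 min later at RT. Compound treatment lasted 16 h on cells pre-incubated 5 h post-seeding.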
Assay [7] can be described thus: Tanguay_ZF_120hpf_MORT_legacy: (Legacy) Oregon State University Tanguay Lab 120 Hour Post-fertilization zebrafish Assay for Mortality (AID 2283633). Put shortly: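 Static waterborne exposure from 6 to 120 hpf at 28C of single dechorionated wild-type (5D) embryos per well, 0.64% DMSO final. Death recorded present/absent by brightfield at 24 and 120 hpf.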
The nature of assay [8]: Tanguay_ZF_120hpf_YSE_legacy: (Legacy) Oregon State University Tanguay Lab 120 Hour Post-fertilization zebrafish Assay for Yolk Sac Edema (AID 2283634).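 As to AC50: actives raise the incidence of yolk sac edema above the DMSO baseline.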 Put shortly:
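Presence or absence of yolk sac edema was recorded at 120 hpf in surviving larvae. These were wild-type Tropical 5D embryos, chorion removed at 4 hpf, held in static exposure at 28C from 6 hpf with 0.64% DMSO vehicle.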

Assay [9] in a line: Tanguay_ZF_120hpf_AXIS_legacy: (Legacy) Oregon State University Tanguay Lab 120 Hour Post-fertilization zebrafish Assay for Body Axis Malformation (AID 2283635).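 As to AC50: potency for an increased fraction of larvae scored with body axis malformation.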 Put shortly:
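Binary scoring of axis defects at 120 hpf under brightfield, fitted positive versus DMSO. Tropical 5D embryos, chorion removed by pronase at 4 hpf, were singly exposed in sealed, dark plates at 28C from 6 hpf; DMSO 0.64% final.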

Structures are written as SMILES. Values joined by “and” are separate entries in the source; they are usually repeats but may differ in a detail not shown here. Equal entries are not always repeated. Results filed as inconclusive are left out. A structure can be active in one record and inactive in another. Active and inactive are the calls of the source. The calls were made as follows: active = hit-call score of the fitted dose curve at least 0.9, where 1 is the maximum; inconclusive = response in the unintended direction; inactive = score below 0.9.

Cellular tumor antigen p53 (Homo sapiens), sequence (P04637 whole entry, looked up): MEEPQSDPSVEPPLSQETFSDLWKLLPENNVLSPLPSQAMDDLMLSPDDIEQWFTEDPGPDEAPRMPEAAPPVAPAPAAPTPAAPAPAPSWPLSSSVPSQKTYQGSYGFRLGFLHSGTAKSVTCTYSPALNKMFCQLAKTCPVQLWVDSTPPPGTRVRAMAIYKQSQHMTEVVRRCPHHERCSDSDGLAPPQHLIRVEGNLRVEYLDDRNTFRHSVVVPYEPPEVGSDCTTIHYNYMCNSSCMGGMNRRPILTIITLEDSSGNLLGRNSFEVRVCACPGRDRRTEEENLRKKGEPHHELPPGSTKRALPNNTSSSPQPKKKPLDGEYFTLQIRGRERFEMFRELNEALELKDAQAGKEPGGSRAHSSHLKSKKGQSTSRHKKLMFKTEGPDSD

As for `OC[P+](CO)(CO)CO`, the result in [1], in assay [2] and in assay [3] was inactive.

As to `Cc1cc(SCc2sc(-c3ccc(C(F)(F)F)c(F)c3)nc2C)ccc1OCC(=O)O`, the half-maximal activity concentration (AC50) in [1] is 54.1 µM (active); in assay [2] it was 48.2 µM (active); in [4], 11.9 µM (active); in assay [5], 70.2 µM (active); in [6], 40.6 µM (active); in assay [3], 54.2 µM (active).

As to `CCCCCCCCCCCCBr`, the outcome in [1], in [4], in assay [5], in assay [6] and in assay [3] was inactive.

For the molecule `CCOP(=O)(OCC)OC(=CCl)c1ccc(Cl)cc1Cl`, the result in assay [1], in assay [2], in [4], in assay [5], in assay [6] and in assay [3] was inactive.

With `BrCCCCBr`, the result in assay [1] and in assay [4] was inactive.

As to `N#Cc1ccncc1`, the result in [1], in assay [2], in assay [6] and in [3] was inactive.

As for `O=C1C[C@@H]2OCC=C3CN4CC[C@]56c7ccccc7N1[C@H]5[C@H]2[C@H]3C[C@H]46`, the result in assay [1], in assay [2], in assay [4], in [5], in [6] and in [3] was inactive.

With `Oc1ccc(Cc2ccc(O)cc2)cc1`, the outcome in [1], in assay [2] and in [6] was inactive.

Consider `CNC(=O)O/N=C/C(C)(C)S(C)(=O)=O`, for which the outcome in assay [1], in assay [4], in [5] and in assay [6] was inactive.

Regarding `O=C(O)C1(c2ccc3c(c2)OC[C@H](Cc2ccc(-c4ccccc4)cc2)[C@H]3O)CCCC1`, the outcome in [7], in assay [8] and in [9] was inactive.

As to `O=C(NC(=O)c1c(F)cccc1F)Nc1cc(Cl)c(OC(F)(F)C(F)C(F)(F)F)cc1Cl` (stereo unspecified), the result in assay [2], in [4], in assay [6] and in [3] was inactive.

Consider `CCCSP(=S)(OCC)Oc1ccc(SC)cc1` (stereo unspecified), for which the outcome in [4] and in assay [3] was inactive.

Take `O=C(Cl)OCCOCCOC(=O)Cl`: the outcome in assay [2], in [6] and in assay [3] was inactive.

For `Cc1cc(C)cc(C)c1`, the molecule was classed as inactive in assay [7], in assay [8] and in [9].

Consider `Nc1nc(N)nc(Cl)n1`, for which the outcome in [6] and in assay [3] was inactive.

On to `CN(C)C(=S)S`, for which the result in assay [7] was inactive. For the same molecule, the half-maximal activity concentration (AC50) in assay [8] was 8.26 µM (active); in assay [9] it was 0.946 µM (active).

As to `CC(C)O.CC(C)O.OCCN(CCO)CCO.OCCN(CCO)CCO.[Ti]`, the molecule was called inactive in assay [7] and in assay [9].

For `OCCN(CCO)CCO`, the molecule was classed as inactive in [7], in assay [8] and in assay [9].

In the case of `O=[N+]([O-])c1ccccc1O`, the molecule was called inactive in [4], in assay [6] and in assay [3].

For the molecule `Clc1cccc(Cl)c1Cl`, the molecule was called inactive in assay [7], in assay [8] and in assay [9].

For the molecule `CCCCCCCCBr`, the outcome in assay [2], in assay [5] and in assay [6] was inactive.

Regarding `CCCCS(=O)(=O)Cl`, the outcome in assay [2], in assay [4] and in assay [6] was inactive.

On to `C#CCO`, for which the result in assay [3] was inactive.

Consider `N#Cc1cccnc1`, for which the molecule was called inactive in [7], in [8] and in assay [9].

Take `O=S(=O)(c1ccc(Cl)cc1)c1cc(Cl)c(Cl)cc1Cl`: the outcome in assay [2], in assay [5], in assay [6] and in assay [3] was inactive.

For `CCOC(=O)CCN(SN(C)C(=O)Oc1cccc2c1OC(C)(C)C2)C(C)C`, the outcome in assay [2], in [5], in [6] and in assay [3] was inactive.

As for `CC(C)(C1CCC(O)CC1)C1CCC(O)CC1` (stereo unspecified), the result in assay [4] was inactive.

Regarding `CS(=O)(=O)c1ccc(C(=O)C2C(=O)CCCC2=O)c(Cl)c1COCC(F)(F)F`, the outcome in assay [2], in assay [5], in assay [6] and in assay [3] was inactive.

Consider `CN(C)[C@@H]1C(=O)C(C(N)=O)=C(O)[C@@]2(O)C(=O)C3=C(O)c4c(O)ccc(Cl)c4[C@@](C)(O)[C@H]3C[C@@H]12`, for which the call in assay [4], in assay [5] and in [6] was inactive.

In the case of `C=CC(=O)NC(C)(C)CC(C)=O`, the outcome in assay [2], in [4] and in assay [6] was inactive.

Consider `CC(C)(C)c1ccccc1O`, for which the molecule was classed as inactive in assay [7], in [8] and in [9].

Take `C=C(C)[C@@H]1CC=C(C=O)CC1`: the outcome in assay [2], in assay [5] and in assay [3] was inactive.

For the molecule `O=C(N[C@H]1CN2CCC1CC2)c1ccc2c(c1)OCCO2`, the result in assay [7], in assay [8] and in assay [9] was inactive.

In the case of `COc1ccccc1N`, the outcome in assay [7], in [8] and in assay [9] was inactive.

In the case of `Cc1c([N+](=O)[O-])c(C)c([N+](=O)[O-])c(C(C)(C)C)c1[N+](=O)[O-]`, the AC50 in [4] is 42.5 µM (active). The outcome in assay [5], in assay [6] and in assay [3] was inactive.

In the case of `O=CCCl`, the outcome in assay [2], in [5] and in assay [3] was inactive.

As to `CC(=Cc1ccccc1)[N+](=O)[O-]`, the outcome in assay [5], in assay [6] and in [3] was inactive.

In the case of `CCCCCCCCCCCCc1cccc(S(=O)(=O)O)c1`, the molecule was classed as inactive in assay [7], in assay [8] and in [9].

On to `Clc1cccc(Cl)c1`, for which the call in assay [7], in assay [8] and in [9] was inactive.

`O=C(Nc1ccc(Br)cc1)c1cc(Br)cc(Br)c1O`: the AC50 in assay [2] is 255 nM (active) and 198 nM (active) and 1.8 µM (active); in [4], 1.33 µM (active) and 417 nM (active) and 2.76 µM (active); in assay [6], 9.14 µM (active); in assay [3], 1.11 µM (active) and 589 nM (active). Besides, the molecule was classed as inactive in assay [6] and in assay [3].

Consider `CCN(CCO)CCO`, for which the call in assay [6] and in assay [3] was inactive.

With `CC(C)CP(=S)(S)CC(C)C`, the result in assay [2], in assay [6] and in [3] was inactive.

In the case of `C=CCc1ccccc1O`, the outcome in assay [2], in assay [5] and in assay [3] was inactive.
